The values below come from PubChem BioAssay (Tox21).

Each structure is given as a SMILES string. Inconclusive results are not listed. A call without a number means that no potency is given here. Values without a mark were called inactive. The source made the active and inactive calls. Unless noted, calls come from the whole dose curve; as a rule, active = well fitted cell-killing curve with a large enough effect in the repeat runs; inconclusive = weak or mixed curves, or effect the other way; inactive = flat fitted curve, though single readings scatter.

Peroxisome proliferator-activated receptor gamma (Homo sapiens), sequence (P37231 whole entry, looked up): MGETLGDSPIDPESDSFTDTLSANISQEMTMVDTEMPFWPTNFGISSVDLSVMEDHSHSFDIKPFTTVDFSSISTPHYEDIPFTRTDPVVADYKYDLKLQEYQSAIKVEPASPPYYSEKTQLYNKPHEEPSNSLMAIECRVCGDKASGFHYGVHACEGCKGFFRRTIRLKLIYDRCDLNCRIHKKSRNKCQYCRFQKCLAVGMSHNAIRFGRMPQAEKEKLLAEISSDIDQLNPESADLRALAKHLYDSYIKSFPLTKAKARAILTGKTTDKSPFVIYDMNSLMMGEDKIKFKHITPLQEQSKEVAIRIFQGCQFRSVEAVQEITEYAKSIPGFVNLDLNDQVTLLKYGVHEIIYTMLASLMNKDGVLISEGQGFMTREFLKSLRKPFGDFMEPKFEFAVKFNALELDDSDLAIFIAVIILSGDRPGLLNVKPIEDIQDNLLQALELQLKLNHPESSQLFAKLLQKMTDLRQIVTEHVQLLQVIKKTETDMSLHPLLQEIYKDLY

Tested on in one experiment: not listed separately
The experiment in a line: qHTS assay to identify small molecule that activate the aryl hydrocarbon receptor (AhR) signaling pathway - cell viability counter screen (AID 743086).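 Note: HepG2 liver cells carrying the AhR DRE luciferase reporter; nearly all actives have a fitted effect of over 45% in size.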 The note with it: HepG2-AhR-luc viability, CellTiter-Fluor, 24 h; series mostly up to 70.3 µM; viability change, negative = cytotoxic: at the top concentration. The procedure, abridged:
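HepG2-AhR-luc (HG2L7.5c1) cells, 4000/well, treated 24 h at 37 C with compound; viability measured as CellTiter-Fluor fluorescence after 30 min in the same wells as the luciferase read.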
A general note: In qHTS, concentration-response curves come from the screen itself.
Regarding `CCCCCCCC/C=C\CCCCCCCC(=O)O`, the Potency result was “inactive”. On the same count and under the same terms, as for `CN(C)C`, the entry is “inactive”; as for `CCC(Cc1c(I)cc(I)c(N)c1I)C(=O)O` (centres undefined), “inactive”.

On to `Cc1ccc([N+](=O)[O-])c(C)c1`, for which the Potency result is “inactive”. Take `O=C1CCc2ccccc2O1`: the Potency result is “inactive”. Same read-out and setting: the value for `[Na+]` was “inactive”; that for `C1COCCN1` was “inactive”; that for `Nc1cc(Cl)c(N)c(Cl)c1` was “inactive”. Turning to `CC(C)(C)c1cccc(C(C)(C)C)c1O`, the Potency result was “inactive”. The same measure, in the same setting: the value for `C=CCNCC=C` was “inactive”. As to `FC(F)(F)C(Cl)Br` (centres undefined), the “viability change, negative = cytotoxic” value is -6.13%. Take `CCCCCC1C(=O)CCC1CC(=O)OC` (centres undefined): the Potency entry was “inactive”. The same measure, in the same setting: the value for `NCCOCCO` was “inactive”; that for `CNC[C@H](O)c1ccc(O)c(O)c1` was “inactive”.

For the compound `NCCS(=O)(=O)O`, the “viability change, negative = cytotoxic” value is 11.5%. In the case of `Cc1ccc(S(=O)(=O)O)cc1C`, the Potency entry was “inactive”. Same read-out and setting: as for `CC1(C)C(C=C(Cl)Cl)C1C(=O)OCc1cccc(Oc2ccccc2)c1` (centres undefined), the entry is “inactive”; as for `Cc1ccc(N)c([N+](=O)[O-])c1`, “inactive”.

With `O=C(O)c1cc(=O)[nH]c(=O)[nH]1`, the Potency result was “inactive”.

A further experiment concerns the target Peroxisome proliferator-activated receptor gamma (Homo sapiens) (UniProt P37231). The experiment in a line: qHTS assay to identify small molecule agonists of the peroxisome proliferator-activated receptor gamma (PPARg) signaling pathway (AID 743094; active = well fitted activation curve with a large enough effect in the signal ratio in the repeat runs, not every such curve was filed as active; the % refers to the signal ratio). The note with it: HEK293H PPARg-UAS-bla, beta-lactamase FRET ratio, 17 h; series mostly up to 57 µM; activation: at the top concentration. Summed up: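 Agonist activity was taken from a beta-lactamase reporter (FRET substrate, 1 h at room temperature) in HEK293H cells carrying a PPARg UAS-bla construct. Compounds in DMSO were incubated 17 h at 37C after a 5 h cell pre-incubation.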
Regarding `O=S1(=O)CCCO1`, the result was inactive. The same measure, in the same setting: as for `CCOC(=O)C(C)Oc1ccc(Oc2cnc3cc(Cl)ccc3n2)cc1` (centres undefined), the entry is “inactive”. Consider `COC(=O)CC(=O)OC`, for which the “activation” value was 8.15%. `C=C[Si](OCCOC)(OCCOC)OCCOC`: the result was inactive. On the same count and under the same terms, the value for `CN(C)/N=N/c1nc[nH]c1C(N)=O` was “inactive”; that for `c1ccc2c(c1)[nH]c1ccccc12` was “inactive”; that for `CCCCCCC(C)O` (centres undefined) was “inactive”. For `CCC/C=C/C=O`, the outcome was inactive.

`CCCCCCCCCCCCO`: the “activation” value is -2.46% [at 78.9 µM]. The same measure, in the same setting: the value for `CC(C)[N+](C)(CCOC(=O)C1c2ccccc2Oc2ccccc21)C(C)C` was 2.95%.

As to `C/C=C/C(=O)N(CC)c1ccccc1C`, the result was inactive. As to `CCc1cccc2c3c([nH]c12)C(CC)(CC(=O)O)OCC3` (centres undefined), the result was inactive.

For `CCCCCCCCCCCCCO`, the outcome was inactive. Same read-out and setting: as for `CC(C)=CCO`, the entry is “inactive”; as for `CC(=O)Oc1c(C)c(C)c2c(c1C)CC[C@@](C)(CCC[C@H](C)CCC[C@H](C)CCCC(C)C)O2`, “inactive”; as for `Cc1ccc(C(C)(C)C)cc1`, “inactive”. On the same count and under the same terms, the value for `CCO[Si](CCCNC(N)=O)(OCC)OCC` was “inactive”; that for `OC[C@H]1O[C@@H]2O[C@H]3[C@H](O)[C@@H](O)[C@@H](O[C@H]4[C@H](O)[C@@H](O)[C@@H](O[C@H]5[C@H](O)[C@@H](O)[C@@H](O[C@H]6[C@H](O)[C@@H](O)[C@@H](O[C@H]7[C@H](O)[C@@H](O)[C@@H](O[C@H]1[C@H](O)[C@H]2O)O[C@@H]7CO)O[C@@H]6CO)O[C@@H]5CO)O[C@@H]4CO)O[C@@H]3CO` was “inactive”. On the same count and under the same terms, the value for `CC1(C)O[C@@H]2C[C@H]3[C@@H]4C[C@H](F)C5=CC(=O)C=C[C@]5(C)[C@@]4(F)[C@@H](O)C[C@]3(C)[C@]2(C(=O)CO)O1` was “inactive”; that for `CCCCCCCC/C=C\CCCCCCCC(=O)O` was “inactive”. In the case of `CN(C)C`, the outcome was inactive.

In the case of `CCC(Cc1c(I)cc(I)c(N)c1I)C(=O)O` (centres undefined), the “activation” value was -0.965% [at 26.2 µM].

Regarding `Cc1ccc([N+](=O)[O-])c(C)c1`, the result was inactive. Take `O=C1CCc2ccccc2O1`: the result was inactive. Consider `[Na+]`, for which the result was inactive.

With `Nc1cc(Cl)c(N)c(Cl)c1`, the outcome was inactive. Take `CC(C)(C)c1cccc(C(C)(C)C)c1O`: the result was inactive. On the same count and under the same terms, the value for `C=CCNCC=C` was “inactive”.

Turning to `FC(F)(F)C(Cl)Br` (centres undefined), the result was inactive. Still for that read-out and setting: the value for `CCCCCC1C(=O)CCC1CC(=O)OC` (centres undefined) was “inactive”; that for `CNC[C@H](O)c1ccc(O)c(O)c1` was “inactive”; that for `NCCS(=O)(=O)O` was “inactive”. Same read-out and setting: as for `Cc1ccc(S(=O)(=O)O)cc1C`, the entry is “inactive”; as for `Cc1ccc(N)c([N+](=O)[O-])c1`, “inactive”; as for `O=C(O)c1cc(=O)[nH]c(=O)[nH]1`, “inactive”.
